PubChem BioAssay (NCATS)
Several values for one entry are separate records, joined by “and”; a condition that tells them apart may be missing. Equal entries are not always repeated. Records with an inconclusive call do not appear. Activity calls are given as the source filed them. Unless noted, calls come from the whole dose curve; as a rule, active = well fitted curve in the direction sought with a large enough effect; inconclusive = small, poorly fitted or top-dose-only effect, or another doubt; inactive = no such curve, though single readings can be large; an effect the other way counts as inactive or inconclusive.

Assays:
[1] = target: Mitogen-activated protein kinase 10 (Mus musculus) (UniProt Q61831); test: JNK3 AlphaScreen Assay (AID 530; active = well fitted curve in either direction with a large enough effect, not every such curve was filed as active;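 note: kinase came from lysate of stimulated human HepG2 cells; signal reports phosphorylation of biotinylated GST-cJun 1-79 at Ser73 with 10 µM ATP; % is set by controls: 0 for no effect and ±100 for the full control effect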); settings: JNK3 lysate, c-Jun phosphorylation; series mostly up to 57.1 µM
How it was run: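 Phosphorylation of biotinylated GST-cJun(1-79) at Ser73 is measured by AlphaScreen proximity luminescence. Enzyme is JNK3 in HepG2 lysates activated with interleukin-1beta and tumor necrosis factor alpha; ATP is 10 uM final.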

[2] = Cell Viability - LYMP2-001 (AID 921); settings: LYMP2-001 lymphoblastoid cell viability; series mostly up to 92.2 µM;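 note: cells exposed to compound for 24 h at 37 °C; 0% = DMSO only and full inhibition = tetraoctylammonium bromide control wells; nearly all actives have a fitted effect of over 70% in size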
How it was run: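 Human lymphoblastoid LYMP2-001 cells, 2500 per well, in complete medium, treated 24 h at 37 C. Viability from cellular ATP by CellTiter-Glo luminescence; AC50 from Hill-equation fits of qHTS concentration-response.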

[3] = MultiTox-Fluor Cytotoxicity Assay - LYMP1-002 - Dead Cells (AID 960); settings: LYMP1-002 lymphoblastoid cells, dead-cell protease fluorescence; series mostly up to 46.1 µM;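 note: 0% = DMSO and 100% = tetraoctylammonium bromide; nearly all actives have a fitted effect of over 60% in size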
How it was run: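 Cells were plated, rested 5 hr, then treated with compound dilution series for 16 hr at 37 C. After adding substrate reagent and 60 min at room temperature, dead-cell protease fluorescence gave concentration-response curves fitted by the Hill equation.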

[4] = Cell Viability - LYMP2-004 (AID 966); settings: LYMP2-004 lymphoblastoid cell viability, qHTS; series mostly up to 92.2 µM;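 note: cells exposed to compound for 24 h; plate controls were DMSO only for no effect and tetraoctylammonium bromide control for full effect; nearly all actives have a fitted effect of over 65% in size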
How it was run: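 qHTS cytotoxicity: human lymphoblastoid line, 24 hr compound treatment, 37 C, complete medium. Viability read as cellular ATP via luciferase luminescence; tetraoctylammonium bromide served as positive control.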

[5] = Cell Viability - LYMP2-009 (AID 968); settings: LYMP2-009 lymphoblastoid cell viability; series mostly up to 92.2 µM;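 note: cells exposed to compound for 24 h at 37 °C; 0% = DMSO alone and the full-kill end = tetraoctylammonium bromide at 92 µM; nearly all actives have a fitted effect of over 55% in size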
[6] = Cell Viability - LYMP2-012 (AID 982); settings: LYMP2-012 lymphoblastoid cell viability qHTS; series mostly up to 92.2 µM;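 note: cellular ATP by luciferase luminescence where a drop means cytotoxicity; cells exposed to compound for one day before reading; 0% = DMSO only and full loss = 92 µM tetraoctylammonium bromide; nearly all actives have a fitted effect of over 55% in size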
[7] = Cell Viability - LYMP2-024 (AID 988); settings: LYMP2-024 lymphoblastoid cell viability; series mostly up to 92.2 µM;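 note: cells exposed to compound for 24 hr at 37 °C; plate controls were DMSO only for no effect and 92 µM tetraoctylammonium bromide for full effect; nearly all actives have a fitted effect of over 60% in size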
How it was run: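 qHTS cytotoxicity, human lymphoblastoid line, complete medium; 24 h cpd treatment, 37 C; CellTiter-Glo ATP luminescence readout; tetraoctylammonium bromide positive control; AC50 via Hill fit.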

[8] = target: Glucocorticoid receptor (Homo sapiens) (UniProt P04150); test: qHTS assay for small molecule agonists of glucocorticoid receptor signaling (AID 588532; active = well fitted curve in the direction sought with a large enough effect in the signal ratio, with a control signal flat; the % refers to the signal ratio;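 note: 100% = dexamethasone at 0.1 µM and 0% = DMSO only wells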); settings: HeLa MMTV-bla, beta-lactamase ratio, agonist, 18 h; stronger effect = higher value; percent of dexamethasone control, DMSO zero
How it was run: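 Stimulation of a glucocorticoid response element-driven beta-lactamase gene was measured in HeLa cells. Responses were scaled between DMSO basal and 0.1 uM dexamethasone, then fitted for half-maximal stimulation.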

[9] = target: Glucocorticoid receptor (Homo sapiens) (UniProt P04150); test: qHTS assay for small molecule antagonists of glucocorticoid receptor signaling (AID 588533; active = well fitted inhibition curve with a large enough effect in the signal ratio, with a control signal flat, not every such curve was filed as active; the % refers to the signal ratio;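 note: cells stimulated with 2 nM dexamethasone as agonist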; note: potency is the fitted concentration of half-maximal effect); settings: HeLa MMTV-bla, GRE beta-lactamase ratio, antagonist mode, 18 h; series mostly up to 76.8 µM
How it was run: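 Antagonist-mode qHTS: compound titrations added to GRE-bla HeLa cells, then dexamethasone 2 nM final; 18 h, 37 C. CCF4 FRET fluorescence normalized to dexamethasone and DMSO; IC50 from Hill fit.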

[10] = target: Peroxisome proliferator-activated receptor gamma (Homo sapiens) (UniProt P37231); test: qHTS assay for small molecule agonists of peroxisome proliferator-activated receptor gamma signaling (AID 588536; active = well fitted curve in the direction sought with a large enough effect in the signal ratio, with a control signal flat, not every such curve was filed as active; the % refers to the signal ratio;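 note: 0% = DMSO basal wells and 100% = rosiglitazone at 2 µM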); settings: HEK293 PPARg-UAS-bla, beta-lactamase ratio, 16 h, percent of rosiglitazone response, DMSO as zero; series mostly up to 76.7 µM
How it was run: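 Cells were plated and held 6–6.5 h at 37 C, then compounds were added as a titration series. After a further 16 h, CCF4 dye was loaded for 2 h at room temperature and emission at 460/530 nm recorded.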

[11] = target: Thyroid hormone receptor beta (Homo sapiens) (UniProt P10828); test: qHTS assay for small molecule agonists of thyroid hormone receptor beta signaling (AID 588545; calls by dose curve;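 note: 0% = DMSO only and 100% = 10 nM T3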); settings: TR-UAS-bla GripTite HEK 293, beta-lactamase ratio, agonist mode, 18 h, percent of T3 response, DMSO as zero; series mostly up to 76.7 µM
How it was run: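 Efficacy and EC50 values derive from Hill fits of qHTS titration data, normalized to 10 nM T3 and DMSO-only wells. HEK 293 reporter cells were stimulated for 18 hrs at 37 C, with beta-lactamase activity measured by CCF4 fluorescence.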

[12] = qHTS assay for small molecule activators of the p53 signaling pathway (AID 651743; active = well fitted activation curve with a large enough effect in the signal ratio, not every such curve was filed as active; the % refers to the signal ratio; note: % of control where 0% means no effect); settings: HCT-116 p53RE-bla, beta-lactamase FRET ratio, 16 h; activation: stronger effect = higher value
How it was run: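 Agonist-mode quantitative HTS in HCT-116 cells carrying a p53-response-element beta-lactamase reporter; 16 h compound treatment at 37 C, then FRET substrate loading for 2 h at room temperature and fluorescence read.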

[13] = target: Nuclear receptor ROR-gamma (Homo sapiens) (UniProt P51449); test: qHTS assay for small molecule antagonists of the retinoid-related orphan receptor gamma (ROR-gamma) signaling pathway (AID 651802); settings: ROR-gamma antagonist cell reporter assay; series mostly up to 92.2 µM; note: nearly all actives have a fitted effect of over 60% in size; note: potency is the fitted concentration of half-maximal effect
How it was run: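 Steps: cells dispensed; compound or DMSO transferred by pin tool; doxycycline added to induce the ROR response element-driven luciferase; plates held 16hr at 37C; ONE-Glo added and luminescence measured.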

[14] = qHTS assay for small molecule antagonists of the retinoid-related orphan receptor gamma (ROR-gamma) signaling pathway - cell viability counter screen (AID 720652; active = well fitted curve in the direction sought with a large enough effect in the repeat runs; an effect the other way counts as inactive or inconclusive;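 note: CHO reporter cells with doxycycline-induced ROR-gamma expression; compound exposure lasted 16 hr before ATP read; % is set by controls: 0 for no effect and ±100 for the full control effect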); settings: RORgamma reporter cell line viability counter screen; series mostly up to 92.2 µM
How it was run: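 Steps: seed CHO cells bearing TET-inducible ROR and ROR response element-luciferase; rest 5 hr at 37 C; add compound, then doxycycline; incubate 16 hr; add CellTiter-Glo and read luminescence as ATP-based viability.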

[15] = Cell Viability - Jurkat (AID 426;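 active = dose-dependent loss of cell ATP signal giving a full or clear fitted curve, ranked by lower potency value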; note: potency is the fitted concentration of half-maximal effect); settings: qHTS
How it was run: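 Cells of the human T-cell leukemia line Jurkat (E6-1) are seeded at 5000 per well, treated with compound across a concentration range for 40 hours at 37 °C, then lysed with CellTiter-Glo; luminescence reports ATP.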

[16] = Cell Viability - Hek293 (AID 427;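 active = compounds whose dose-response curve shows a full or clear partial loss of cell viability, called from curve shape rather than a numeric limit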;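 note: potency is the fitted concentration of half-maximal effect; cells exposed to compound for 40 hours at 37 °C before reading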); settings: qHTS
How it was run: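 HEK293 cells in complete medium were exposed to compound for 40 hr at 37 °C, then cellular ATP was read by CellTiter-Glo luminescence. Data were normalized to DMSO (basal) and 100 uM tamoxifen (100% inhibition), and AC50 came from Hill fits.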

[17] = Cellular Toxicity (caspase-3) NIH 3T3 (AID 666); settings: NIH 3T3 caspase-3 activation, apoptosis/toxicity, 0% DMSO, 100% is 100 µM tamoxifen; series mostly up to 92.2 µM;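 note: caspase signal read after 16 h compound exposure; 0% = DMSO basal and 100% = 100 µM tamoxifen stimulation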
How it was run: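 Cells were plated at 1000 per well and incubated 5 hr at 37°C, then compound was added for 16 hr. Caspase-Glo 3/7 reagent followed for 20 min at room temperature before luminescence was read.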

[18] = qHTS assay for small molecule agonists of retinoid X receptor alpha signaling (AID 588544); settings: HEK293T RXRa-UAS-bla, beta-lactamase reporter, 18 h; 530 nm emission
[19] = target: Tumor necrosis factor (Homo sapiens) (UniProt P01375); test: qHTS assay to identify small molecules that stimulate Tumor Necrosis Factor-alpha (TNF-alpha) secretion (AID 651757; active = well fitted curve in the direction sought with a large enough effect in the signal ratio; the % refers to the signal ratio; note: 0% is about no effect); settings: Human cells, HTRF 665/615 ratio; series mostly up to 92.2 µM
How it was run: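 Human monocytic THP-1 cells are plated, treated with compound and held at 37 C for 17 hrs. Labeled anti-TNF-alpha antibody mixture is then added; after 3 hr at room temperature, TR-FRET signal reports secreted TNF-alpha.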

[20] = target: Estrogen receptor (Homo sapiens) (UniProt P03372); test: qHTS assay for small molecule antagonists of estrogen receptor alpha signaling (AID 588513; active = well fitted curve in the direction sought with a large enough effect in the signal ratio, with a control signal flat, not every such curve was filed as active; the % refers to the signal ratio; note: % is set by controls: 0 for no effect and ±100 for the full control effect); settings: ER-alpha-UAS-bla HEK293, beta-lactamase ratio, antagonist mode; series mostly up to 76.9 µM
How it was run: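 ER-alpha-UAS-bla GripTite HEK 293 cells in 2% charcoal/dextran-treated FBS medium; compounds titrated (1:2, duplicate), then stimulated with 0.5 nM 17-beta-estradiol for 18 h at 37C. CCF4 beta-lactamase fluorescence; Hill-fit IC50 and efficacy.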

Chain of Peroxisome proliferator-activated receptor gamma (Homo sapiens) (P37231 whole entry, looked up): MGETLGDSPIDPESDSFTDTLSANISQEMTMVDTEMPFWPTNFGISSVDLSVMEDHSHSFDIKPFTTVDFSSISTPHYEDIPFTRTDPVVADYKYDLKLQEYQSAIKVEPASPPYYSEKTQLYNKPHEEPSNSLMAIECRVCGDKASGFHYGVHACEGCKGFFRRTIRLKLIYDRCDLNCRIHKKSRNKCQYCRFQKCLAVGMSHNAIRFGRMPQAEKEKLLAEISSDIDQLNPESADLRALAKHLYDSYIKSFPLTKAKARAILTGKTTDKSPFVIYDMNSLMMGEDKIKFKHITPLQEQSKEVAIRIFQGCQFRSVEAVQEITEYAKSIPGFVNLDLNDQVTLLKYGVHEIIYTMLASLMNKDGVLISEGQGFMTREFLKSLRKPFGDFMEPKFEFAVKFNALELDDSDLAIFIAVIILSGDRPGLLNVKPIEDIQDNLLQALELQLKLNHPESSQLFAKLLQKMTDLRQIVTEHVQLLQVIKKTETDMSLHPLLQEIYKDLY
Chain of Tumor necrosis factor (Homo sapiens) (P01375 whole entry, looked up): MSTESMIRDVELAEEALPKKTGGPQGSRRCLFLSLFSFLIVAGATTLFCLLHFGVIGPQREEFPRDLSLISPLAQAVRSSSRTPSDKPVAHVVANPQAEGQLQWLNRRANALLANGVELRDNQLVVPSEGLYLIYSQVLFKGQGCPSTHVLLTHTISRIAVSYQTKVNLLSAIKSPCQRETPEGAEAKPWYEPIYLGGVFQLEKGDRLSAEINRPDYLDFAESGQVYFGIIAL
Chain of Estrogen receptor (Homo sapiens) (P03372 whole entry, looked up): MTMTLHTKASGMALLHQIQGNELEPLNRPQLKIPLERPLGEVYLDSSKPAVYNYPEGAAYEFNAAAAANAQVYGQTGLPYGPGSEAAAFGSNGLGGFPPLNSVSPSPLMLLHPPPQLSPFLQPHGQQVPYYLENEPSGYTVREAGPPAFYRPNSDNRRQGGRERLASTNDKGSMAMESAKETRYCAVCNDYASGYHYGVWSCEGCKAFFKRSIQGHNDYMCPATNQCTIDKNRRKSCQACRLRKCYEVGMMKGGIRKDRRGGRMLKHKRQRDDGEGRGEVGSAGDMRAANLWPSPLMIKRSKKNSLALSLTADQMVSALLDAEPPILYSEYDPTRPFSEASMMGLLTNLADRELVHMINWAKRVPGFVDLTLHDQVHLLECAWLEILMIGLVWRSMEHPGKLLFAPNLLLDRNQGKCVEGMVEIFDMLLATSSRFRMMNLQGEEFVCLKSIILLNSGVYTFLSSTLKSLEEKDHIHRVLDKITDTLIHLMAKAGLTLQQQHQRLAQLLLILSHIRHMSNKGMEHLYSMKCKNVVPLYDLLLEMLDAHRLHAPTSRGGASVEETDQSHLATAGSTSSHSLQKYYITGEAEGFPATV
Chain of Glucocorticoid receptor (Homo sapiens) (P04150 whole entry, looked up): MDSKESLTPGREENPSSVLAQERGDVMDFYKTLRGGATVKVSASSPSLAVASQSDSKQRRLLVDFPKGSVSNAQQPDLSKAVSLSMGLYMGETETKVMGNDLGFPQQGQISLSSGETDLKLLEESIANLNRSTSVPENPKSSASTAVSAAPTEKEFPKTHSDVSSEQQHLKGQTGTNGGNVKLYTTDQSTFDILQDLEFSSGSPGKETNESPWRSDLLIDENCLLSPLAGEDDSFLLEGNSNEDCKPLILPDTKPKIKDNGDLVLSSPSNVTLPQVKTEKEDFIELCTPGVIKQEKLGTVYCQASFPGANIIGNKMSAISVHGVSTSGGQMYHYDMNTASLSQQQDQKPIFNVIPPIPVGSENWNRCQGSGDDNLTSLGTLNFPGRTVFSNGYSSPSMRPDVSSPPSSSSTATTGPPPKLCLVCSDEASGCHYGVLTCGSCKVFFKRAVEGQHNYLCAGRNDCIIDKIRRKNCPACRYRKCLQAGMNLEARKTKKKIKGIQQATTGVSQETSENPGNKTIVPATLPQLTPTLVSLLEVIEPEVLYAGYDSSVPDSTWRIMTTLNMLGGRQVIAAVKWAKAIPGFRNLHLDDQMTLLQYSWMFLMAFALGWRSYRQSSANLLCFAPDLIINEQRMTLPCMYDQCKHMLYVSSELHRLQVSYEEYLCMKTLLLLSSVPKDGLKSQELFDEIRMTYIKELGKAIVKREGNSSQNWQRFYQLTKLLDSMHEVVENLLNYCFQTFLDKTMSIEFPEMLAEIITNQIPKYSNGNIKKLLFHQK
Chain of Thyroid hormone receptor beta (Homo sapiens) (P10828 whole entry, looked up): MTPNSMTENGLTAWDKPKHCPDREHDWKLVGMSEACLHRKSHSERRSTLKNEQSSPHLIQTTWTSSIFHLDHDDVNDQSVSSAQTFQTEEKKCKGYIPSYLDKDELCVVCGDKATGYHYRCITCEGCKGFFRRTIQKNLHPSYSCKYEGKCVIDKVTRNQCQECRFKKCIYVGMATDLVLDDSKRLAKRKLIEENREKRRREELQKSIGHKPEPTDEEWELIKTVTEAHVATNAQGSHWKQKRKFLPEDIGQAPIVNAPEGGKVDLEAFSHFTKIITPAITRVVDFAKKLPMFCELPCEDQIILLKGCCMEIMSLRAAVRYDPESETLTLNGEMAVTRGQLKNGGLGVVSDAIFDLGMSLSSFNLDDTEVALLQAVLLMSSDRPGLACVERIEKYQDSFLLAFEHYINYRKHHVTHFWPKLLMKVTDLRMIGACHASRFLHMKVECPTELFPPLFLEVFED
Chain of Nuclear receptor ROR-gamma (Homo sapiens) (P51449 whole entry, looked up): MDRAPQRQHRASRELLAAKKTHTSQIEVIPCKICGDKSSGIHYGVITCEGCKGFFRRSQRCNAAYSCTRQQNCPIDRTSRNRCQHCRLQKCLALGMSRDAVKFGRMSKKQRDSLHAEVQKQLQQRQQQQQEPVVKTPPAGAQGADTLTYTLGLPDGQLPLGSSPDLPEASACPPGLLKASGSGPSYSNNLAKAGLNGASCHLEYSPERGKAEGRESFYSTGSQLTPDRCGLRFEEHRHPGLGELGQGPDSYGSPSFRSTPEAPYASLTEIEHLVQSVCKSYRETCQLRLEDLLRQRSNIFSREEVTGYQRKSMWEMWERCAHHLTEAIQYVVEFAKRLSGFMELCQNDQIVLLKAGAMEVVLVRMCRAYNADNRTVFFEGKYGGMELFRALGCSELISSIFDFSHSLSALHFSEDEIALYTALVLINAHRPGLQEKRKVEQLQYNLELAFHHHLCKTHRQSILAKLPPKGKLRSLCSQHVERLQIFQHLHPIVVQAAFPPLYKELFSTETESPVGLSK

COC1=CC(=O)O[C@@H](/C=C/c2ccc3c(c2)OCO3)C1
inactive: outcome [1] | Potency [2] | Potency [3] | Potency [4] | Potency [5] | Potency [6] | Potency [7] | activation [8] -3.44% | Potency [9] | outcome [10] | outcome [11] | activation [12] -5.07% | Potency [13] | Potency [14]

C[C@]12CC[C@H]3[C@@H](CCC4=CC(=O)CC[C@@]43C)[C@@H]1CC[C@@H]2O
active: Potency [9] 7.08 µM | Potency [13] 26.6 µM
3.81%: max response [18]
inactive: Potency [15] > 92 µM | Potency [16] > 92 µM | outcome [17] | Potency [2] | Potency [3] | Potency [4] | Potency [5] | Potency [6] | Potency [7] | activation [8] -9.17% | outcome [11] | activation [12] -0.245% | outcome [19] | Potency [14]

c1ccc(-c2ccccc2)cc1
inactive: Potency [15] > 92 µM | Potency [16] > 92 µM | outcome [1] | outcome [17] | Potency [3] | Potency [4] | Potency [5] | Potency [6] | Potency [7] | Potency [20] | activation [8] -0.478% and -3.49% | Potency [9] | outcome [10] | outcome [11] | activation [12] 2.71% and -2.97% | outcome [19] | Potency [13] | Potency [14]
-1.55% and -17%: max response [18]

c1ccc(OP(Oc2ccccc2)Oc2ccccc2)cc1
3.52% and -16.1%: max response [18]
inactive: Potency [15] > 92 µM | Potency [16] > 92 µM | outcome [1] | outcome [17] | Potency [2] | Potency [3] | Potency [4] | Potency [5] | Potency [6] | Potency [7] | Potency [20] | activation [8] 10.9% and -3.42% | Potency [9] | outcome [10] | outcome [11] | activation [12] -2.41% and -6.19% | outcome [19] | Potency [13] | Potency [14]

CCCCOCCOP(=O)(OCCOCCCC)OCCOCCCC
inactive: Potency [15] > 92 µM | Potency [16] > 92 µM | outcome [1] | outcome [17] | Potency [2] | Potency [3] | Potency [4] | Potency [5] | Potency [6] | Potency [7] | Potency [20] | activation [8] 0.713% and -16.4% | Potency [9] | outcome [10] | outcome [11] | activation [12] -1.25% and 0.739% | Potency [14]
-10.8% and -2.33%: max response [18]

Brc1ccc(Oc2cc(Br)c(Br)cc2Br)c(Br)c1
inactive: outcome [17] | Potency [2] | Potency [3] | Potency [4] | Potency [5] | Potency [6] | Potency [7] | Potency [20] | outcome [11] | activation [12] -4.19% | outcome [19] | Potency [14]

COc1ccc(N)cc1
14.8% and 16.7%: max response [18]
inactive: Potency [15] > 92 µM | Potency [16] > 92 µM | outcome [1] | outcome [17] | Potency [2] | Potency [3] | Potency [4] | Potency [5] | Potency [6] | Potency [7] | activation [8] -7.51% and 3.18% | Potency [9] | outcome [10] | outcome [11] | activation [12] -2.17% and -1.84% | outcome [19] | Potency [13] | Potency [14]

CC(=O)[O-].CC(=O)[O-].O.O.O.[Pb+2]
inactive: Potency [15] > 92 µM | Potency [16] > 92 µM | outcome [1] | outcome [17] | Potency [2] | Potency [3] | Potency [4] | Potency [5] | Potency [6] | Potency [7] | outcome [11] | outcome [19] | Potency [14]
-8.91% and -19.7%: max response [18]

CC(Cl)Cl
inactive: Potency [15] > 92 µM | Potency [16] > 92 µM | outcome [1] | outcome [17] | Potency [2] | Potency [3] | Potency [4] | Potency [5] | Potency [6] | Potency [7] | Potency [20] | activation [8] -9.28% | Potency [9] | outcome [10] | activation [12] -4.47% | outcome [19] | Potency [13] | Potency [14]
-6.24%: max response [18]
